In PubChem BioAssay (NCI) one finds growth data, which are given here for 40 compounds.

The structures appear in SMILES notation. Compounds without any hit were thinned out: in the full panel of roughly 83,000, 20% have a hit.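 Compound tested at a single concentration for 48 hours in 96-well plates; a percent growth value below 10 was scored as active.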 Unmarked numbers belong to inactive results. Calls of active or inactive are those of the source.

One assay deals with MCF7 breast. Kind of assay: NCI-60 one-dose screen, 48 h (100 = growth as untreated, 0 = no growth, -100 = all killed). The note with it: 10 µM.
As to `O=C1c2c(c(=O)[nH]c3ccccc23)CCN1Cc1ccccc1`, the growth was 97.5%. Still for that read-out and setting: as for `COc1ccccc1-n1c(-c2csc(NC(C)=O)n2)n[nH]c1=S`, the figure is 97.5%; as for `Cc1ccc(NCCN(C)CC(C)O)c2c(=O)c3ccccc3sc12` (stereo unspecified), 20%; as for `CCNCC(=O)Nc1ccc(C(=O)OCC)cc1`, 99.6%. Same read-out and setting: as for `COC(=O)C1OC1c1cc([N+](=O)[O-])ccc1OC` (stereo unspecified), the figure is 89.3%. With `O=C1c2ccccc2C(=O)c2c1ccc1c(=O)n(-c3ccccc3C(F)(F)F)nnc21`, the growth is -51.7% (active). Still for that read-out and setting: as for `Nc1ccccc1NC(=O)c1ccc(CCCC(=O)Nc2ccc(C3CC3N)cc2)cc1` (stereo unspecified), the figure is 17.7%. In the case of `C=CCn1c(SCC(=O)Nc2ccc(C(=O)/C=C/c3ccc(OC)cc3)cc2)nnc1-c1ccc(OC)c(OC)c1`, the growth was 43.5%. The same measure, in the same setting: the same measure for `CN1C(C(=O)Nc2ccccn2)=C(O)c2sc(Cl)cc2S1(=O)=O`: 96.6%; for `CC1/C=C/C=C/C=C/C=C/C=C/C=C/C=C/C(O[C@@H]2O[C@H](C)[C@H](O)[C@@H](O)[C@@H]2N)CC(O)C(C(=O)O)C(O)CC(=O)CC(O)CC(O)CC(O)CC(=O)CCCC(=O)CC(=O)OC1C(C)CC(C)C(O)CC(=O)c1ccc(N)cc1` (stereo partly specified): -87% (active); for `CCN(CC)CC(=O)N(CC)c1ccc(C)c(Cl)c1`: 98.6%. Same read-out and setting: as for `NC(CSC(c1ccccc1)(c1ccccc1)c1cccc2ccccc12)C(=O)O` (stereo unspecified), the figure is 105%; as for `O=C(CCn1cnc2c(cc(-c3ccccc3)n2-c2ccccc2)c1=O)Nc1ccc(F)cc1`, 74.7%. On the same count and under the same terms, the same measure for `COc1ccc(C(=O)CC(CC(=O)c2ccc(OC)cc2)c2c(C)nn(-c3ccccc3)c2Cl)cc1`: 95.4%; for `CCCN1CN2C(=O)N3CN(CCC)CN4C(=S)N(C1)C2C34` (stereo unspecified): 87.7%. Take `NC1=NC(c2ccccc2)C2=C(N1)/C(=C/c1ccccc1)CCC2` (stereo unspecified): the growth was 38.6%. Same read-out and setting: the same measure for `C[C@]12CC[C@@H]3c4ccc(O)cc4CC[C@H]3[C@@H]1CC[C@@H]2NS(=O)(=O)c1ccc(C(F)(F)F)cc1`: 2.42% (active); for `OCC1OC(n2cnc3c(NCc4ccco4)ncnc32)C(O)C1O` (stereo unspecified): -13.1% (active).

Turning to `COc1cc(C2CC(c3cc(Cl)c(C)cc3O)=NN2c2ccc(S(N)(=O)=O)cc2)cc(OC)c1OC` (stereo unspecified), the growth was -15.4% (active). On the same count and under the same terms, the same measure for `N=C1S/C(=C/c2ccc(-c3ccc4c(c3)C(=O)NC4=O)o2)C(=O)N1c1ccc(Br)cc1`: 3.39% (active); for `c1cnc2[nH]cc(-c3nc(-c4ccsc4)cs3)c2c1`: 57.7%. Same read-out and setting: as for `Clc1nc2ccc(Br)cc2cc1-c1nc2ccccc2[nH]1`, the figure is 42.5%. Still for that read-out and setting: the same measure for `Nc1nc(Cl)nc2c1ncn2C1O[C@H](CO)[C@@H](O)[C@@H]1F` (stereo partly specified): 30.7%; for `COc1ccc([C@H]2[C@H](C(=O)Nc3cccnc3)c3ccccc3C(=O)N2c2ccccc2)cc1`: 95.7%; for `COc1ccc(/C=C2\CCCC3C2=Nc2ccccc2NC3c2ccc(OC)cc2)cc1` (stereo unspecified): 56.1%.

Turning to `O=S(=O)(NCCCNc1nccc(-c2cn(-c3ccccc3)nc2-c2ccc(Cl)c(O)c2)n1)c1ccccc1`, the growth was 33%.

For the next assay, the system named is HCT-116 colon. The assay is described as above. Conditions: 10 µM.
As to `Nc1ccc(-c2cccs2)cc1NC(=O)c1ccc(CCCC(=O)Nc2ccc(C3CC3N)cc2)cc1` (stereo unspecified), the growth was 3.29% (active). The same measure, in the same setting: the same measure for `CCCc1cn(CC(=O)Nc2nc3ccccc3s2)nn1`: 101%; for `O=C(CCCCCCC(=O)Nc1ccccc1)NO`: 4.45% (active); for `O=[N+]([O-])c1ccc(/C(=C/c2ccccc2)[n+]2ccccc2)cc1`: 107%. The same measure, in the same setting: the same measure for `Oc1cccc(-c2nc3sccn3c2-c2ccncn2)c1`: 97.3%; for `COc1ccc(/C(=N\N)C(=O)c2ccccc2)cc1` (tested in a mixture with another compound): 103%. The same measure, in the same setting: the same measure for `COc1ccc(C(=O)N/N=C/c2cc(C(F)(F)F)ccc2Cl)cc1`: 93.2%. Turning to `OCC1OC2C(NC(=S)N2c2ccccc2)C(O)C1O` (stereo unspecified), the growth was 111%.

With `COc1cc2cc(Oc3ccc(NC(=O)Nc4cccc(C(F)(F)F)c4)cc3)c(C)nc2cc1OC`, the growth is 6.71% (active). Same read-out and setting: the same measure for `Cc1c2c[n+](C(C)C)ccc2c(C)c2c1[nH]c1ccccc12`: 20.1%; for `CC(=O)Nc1ccc(S(=O)(=O)c2ccnc3cc(Cl)ccc23)cc1`: 78.7%. Still for that read-out and setting: the same measure for `CS(=O)(=O)c1nccc(-c2c(-c3cccc(OCCN4CCOCC4)c3)nc3sccn23)n1`: 78.4%; for `COc1ccc(Cc2cnc(N)nc2N)cc1OC`: 99.8%; for `C=CCN(CC=C)C(=O)[C@H](CC)[C@@H]1CC[C@@H](C)[C@@H]([C@H](C)[C@@H](O)[C@@H](C)C(=O)[C@H](CC)C2O[C@]3(C=CC(=O)[C@]4(CC[C@@](C)([C@H]5CC[C@](O)(CC)[C@H](C)O5)O4)O3)[C@H](C)C[C@@H]2C)O1` (stereo partly specified): 13.9%. On the same count and under the same terms, as for `O=C1c2c(c(=O)[nH]c3ccccc23)CCN1Cc1ccccc1`, the figure is 94.8%. For `COc1ccccc1-n1c(-c2csc(NC(C)=O)n2)n[nH]c1=S`, the growth was 100%.

Take `Cc1ccc(NCCN(C)CC(C)O)c2c(=O)c3ccccc3sc12` (stereo unspecified): the growth is 18.5%.

Consider `CCNCC(=O)Nc1ccc(C(=O)OCC)cc1`, for which the growth was 96%. Same read-out and setting: the same measure for `COC(=O)C1OC1c1cc([N+](=O)[O-])ccc1OC` (stereo unspecified): 102%; for `O=C1c2ccccc2C(=O)c2c1ccc1c(=O)n(-c3ccccc3C(F)(F)F)nnc21`: -5.21% (active). Still for that read-out and setting: the same measure for `Nc1ccccc1NC(=O)c1ccc(CCCC(=O)Nc2ccc(C3CC3N)cc2)cc1` (stereo unspecified): 8.68% (active); for `C=CCn1c(SCC(=O)Nc2ccc(C(=O)/C=C/c3ccc(OC)cc3)cc2)nnc1-c1ccc(OC)c(OC)c1`: 55.5%; for `CN1C(C(=O)Nc2ccccn2)=C(O)c2sc(Cl)cc2S1(=O)=O`: 100%. The same measure, in the same setting: the same measure for `CC1/C=C/C=C/C=C/C=C/C=C/C=C/C=C/C(O[C@@H]2O[C@H](C)[C@H](O)[C@@H](O)[C@@H]2N)CC(O)C(C(=O)O)C(O)CC(=O)CC(O)CC(O)CC(O)CC(=O)CCCC(=O)CC(=O)OC1C(C)CC(C)C(O)CC(=O)c1ccc(N)cc1` (stereo partly specified): -90.7% (active). As to `CCN(CC)CC(=O)N(CC)c1ccc(C)c(Cl)c1`, the growth is 98.7%.

On to `NC(CSC(c1ccccc1)(c1ccccc1)c1cccc2ccccc12)C(=O)O` (stereo unspecified), for which the growth is 85.7%. Still for that read-out and setting: the same measure for `O=C(CCn1cnc2c(cc(-c3ccccc3)n2-c2ccccc2)c1=O)Nc1ccc(F)cc1`: 62.5%. On the same count and under the same terms, as for `COc1ccc(C(=O)CC(CC(=O)c2ccc(OC)cc2)c2c(C)nn(-c3ccccc3)c2Cl)cc1`, the figure is 88.9%.

For the compound `CCCN1CN2C(=O)N3CN(CCC)CN4C(=S)N(C1)C2C34` (stereo unspecified), the growth was 82.9%. As to `NC1=NC(c2ccccc2)C2=C(N1)/C(=C/c1ccccc1)CCC2` (stereo unspecified), the growth was -53.1% (active). Still for that read-out and setting: as for `C[C@]12CC[C@@H]3c4ccc(O)cc4CC[C@H]3[C@@H]1CC[C@@H]2NS(=O)(=O)c1ccc(C(F)(F)F)cc1`, the figure is 18.5%; as for `OCC1OC(n2cnc3c(NCc4ccco4)ncnc32)C(O)C1O` (stereo unspecified), 1.81% (active); as for `COc1cc(C2CC(c3cc(Cl)c(C)cc3O)=NN2c2ccc(S(N)(=O)=O)cc2)cc(OC)c1OC` (stereo unspecified), -14.3% (active). Still for that read-out and setting: as for `N=C1S/C(=C/c2ccc(-c3ccc4c(c3)C(=O)NC4=O)o2)C(=O)N1c1ccc(Br)cc1`, the figure is 31.8%; as for `c1cnc2[nH]cc(-c3nc(-c4ccsc4)cs3)c2c1`, 89.9%; as for `Clc1nc2ccc(Br)cc2cc1-c1nc2ccccc2[nH]1`, 77.8%. The same measure, in the same setting: as for `Nc1nc(Cl)nc2c1ncn2C1O[C@H](CO)[C@@H](O)[C@@H]1F` (stereo partly specified), the figure is 25.3%. Consider `COc1ccc([C@H]2[C@H](C(=O)Nc3cccnc3)c3ccccc3C(=O)N2c2ccccc2)cc1`, for which the growth was 49.4%. The same measure, in the same setting: as for `COc1ccc(/C=C2\CCCC3C2=Nc2ccccc2NC3c2ccc(OC)cc2)cc1` (stereo unspecified), the figure is 38.1%. With `O=S(=O)(NCCCNc1nccc(-c2cn(-c3ccccc3)nc2-c2ccc(Cl)c(O)c2)n1)c1ccccc1`, the growth is 53.1%.
